# Source: PubChem BioAssay (NCI)
# Where “and” joins values, the source holds several entries; their conditions need not be identical. Identical values can stand only once. The panel holds about 79,000 compounds, 15% with a hit somewhere; the sample as a whole holds those more often. A number with no mark means an inactive call. Calls of active or inactive are those of the source. No stated cut-off is given here; in the data, active means growth inhibition above about 70%; inactive means the rest.
# Key:
# [1] = NCI Yeast Anticancer Drug Screen. Data for the rad50 strain (AID 155);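 further: 0% = growth of vehicle-only cultures of the same strain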; settings: S. cerevisiae rad50 strain growth inhibition, hits give high values
# Procedure, shortened: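 Yeast carrying a defined DNA repair defect were exposed to test compounds, and growth was compared with vehicle-treated controls to give percent inhibition.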
# [2] = NCI Yeast Anticancer Drug Screen. Data for the mec2-1 strain (AID 157); settings: S. cerevisiae mec2-1 strain, hits give high values
# Procedure, shortened: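 Readout is yeast growth inhibition, normalised to vehicle-treated controls, in the mec2-1 strain exposed to compound.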
# [3] = NCI Yeast Anticancer Drug Screen. Data for the sgs1 mgt1 strain (AID 161);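 further: 0% = growth of cultures given vehicle only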; settings: S. cerevisiae sgs1 mgt1 strain, hits give high values
# Procedure, shortened: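 Compounds are added to genetically altered yeast, and growth is compared with cultures given vehicle alone to give percent inhibition.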
# [4] = NCI Yeast Anticancer Drug Screen. Data for the cln2 rad14 strain (AID 165);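 further: 0% = growth equal to vehicle treated cultures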; settings: S. cerevisiae cln2 rad14 strain, hits give high values
# Procedure, shortened: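 Relative to vehicle controls, growth inhibition of compound-treated cln2 rad14 yeast was recorded.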
# [5] = NCI Yeast Anticancer Drug Screen. Data for the bub3 strain (AID 167); settings: S. cerevisiae bub3 mutant strain, hits give high values
# Procedure, shortened: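 Compounds were applied to a genetically altered yeast strain carrying a cell-cycle control defect. Growth inhibition was scored against vehicle-treated controls.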
# [6] = NCI Yeast Anticancer Drug Screen. Data for the mlh1 rad18 strain (AID 175); settings: S. cerevisiae mlh1 rad18 strain growth inhibition, hits give high values
# Procedure, shortened: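 Test agents were incubated with a yeast strain of defined genotype (DNA damage repair defect). Inhibition of growth was derived by comparison with vehicle-exposed cultures.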
# [7] = at 5.0 µM (retest, dose inferred, filed as 0.5)
# [8] = at 50.0 µM (retest, dose inferred, filed as 5.0)
Compound,"growth inhibition [1, 7]","growth inhibition [1, 8]","growth inhibition [2, 7]","growth inhibition [2, 8]","growth inhibition [3, 7]","growth inhibition [3, 8]",growth inhibition ([3]; at 50.0 µM),"growth inhibition [4, 7]","growth inhibition [4, 8]",growth inhibition ([4]; at 50.0 µM),"growth inhibition [5, 7]","growth inhibition [5, 8]",growth inhibition ([5]; at 50.0 µM),"growth inhibition [6, 7]","growth inhibition [6, 8]",growth inhibition ([1]; at 50.0 µM),growth inhibition ([6]; at 50.0 µM),growth inhibition ([2]; at 50.0 µM)
O=C([O][Hg][CH2]C1COC([CH2][Hg][O]C(=O)c2ccccc2)CO1)c1ccccc1 (stereo unspecified),98% (active),98% (active),99% (active),99% (active),99% (active),99% (active),89.5% (active),97% (active),98% (active),90.6% (active),100% (active),99% (active),89.7% (active),98% (active),98% (active),–,–,–
CC(=O)[CH-]C(C)=O.CC(=O)[CH-]C(C)=O.N=CC=N.[Sn+2],95% (active),98% (active),–,–,98% (active),99% (active),94.2% (active),87% (active),97% (active),93.5% (active),–,–,–,–,–,88.2% (active),–,–
O=C(CBr)c1ccncc1,99% (active),99% (active),100% (active),100% (active),100% (active),99% (active),–,99% (active),99% (active),–,100% (active),99% (active),–,95% (active),98% (active),–,–,–
CC(Cc1ccc2c(c1)OCO2)NN (stereo unspecified),-2%,37%,-5%,6%,-2%,59%,–,-5%,-8%,–,2%,34%,–,-20%,16%,–,–,–
O=C1C=C(N2CC2)C(=O)C=C1N1CC1,91% (active),98% (active),90% (active),99% (active),27%,41%,88% (active),24%,25%,89.2% (active),20%,55%,87.7% (active),94% (active),97% (active),–,–,–
Cc1cc(CCN)c(C)c2c1oc1ccccc12,-9%,95% (active),–,–,-7%,99% (active),98.8% (active),-5%,98% (active),62.8%,-22%,96% (active),93% (active),-6%,98% (active),98.5% (active),98.6% (active),–
O=[N+]([O-])c1cc(Cl)c(Cl)cc1[N+](=O)[O-],83% (active),99% (active),16%,99% (active),41%,100% (active),–,-2%,99% (active),–,14%,99% (active),–,-11%,98% (active),–,–,–
COc1ccc([Se][Se]c2ccc(OC)cc2OC)c(OC)c1,18%,18%,–,–,18%,18%,88.5% (active),9%,9%,90% (active),-4%,-4%,89.7% (active),12%,12%,88.3% (active),88.4% (active),–
CC1(C)N=C(N)N=C(N)N1c1ccc(OCCCCNC(=O)Nc2ccc(S(=O)(=O)F)cc2)c(Cl)c1,-3%,96% (active),–,–,-1%,98% (active),99.4% (active),-4%,98% (active),97.3% (active),-3%,98% (active),98.8% (active),-2%,99% (active),98.3% (active),99.1% (active),–
COc1cc(/C=C/[N+](=O)[O-])cc(OC)c1OC,34%,99% (active),22%,99% (active),48%,100% (active),–,13%,99% (active),–,19%,100% (active),–,-8%,99% (active),–,–,–
CCCC1CC[N-]CC1.CCCC1CC[N-]CC1.N#C[S-].N#C[S-].[Cd],31%,86% (active),10%,59%,10%,76% (active),–,9%,65%,–,8%,56%,–,-14%,46%,–,–,–
C[CH2][Sn]([CH2]C)([CH2]C)[CH2]C,6%,54%,3%,22%,-3%,58%,–,-6%,12%,–,0%,35%,–,-8%,44%,–,–,–
NC(=O)c1cc([N+](=O)[O-])c(Cl)c([N+](=O)[O-])c1Cl,34%,65%,–,–,83% (active),98% (active),91.5% (active),91% (active),100% (active),90.3% (active),66%,97% (active),88.2% (active),39%,61%,88.9% (active),88.3% (active),–
CC1CCN(C(CC(=O)c2ccccc2)C(=O)c2ccccc2)CC1 (stereo unspecified),20%,99% (active),7%,100% (active),21%,99% (active),–,9%,99% (active),–,13%,100% (active),–,-2%,98% (active),–,–,–
O=[N+]([O-])/C=C/c1cccc([N+](=O)[O-])c1,98% (active),99% (active),99% (active),100% (active),100% (active),100% (active),–,35%,99% (active),–,97% (active),100% (active),–,-9%,99% (active),–,–,–
CC(=O)O[C@H]1C(=O)O[C@@H]2C[C@H]3C(C)=CC(=O)[C@@H](O)[C@]3(C)[C@H]3[C@@]4(O)OC[C@]32[C@@H]1[C@@H](C)[C@H]4O,21%,86% (active),–,–,17%,82% (active),59.6%,36%,90% (active),74.2% (active),1%,74% (active),60.4%,20%,93% (active),81% (active),83.9% (active),–
CCC1CN2CCC3(C(=O)Nc4ccccc43)C2CC1/C(=C/OC)C(=O)OC (stereo unspecified),–,–,–,–,–,–,7.85%,–,–,2.55%,–,–,13.7%,–,–,-1.8%,12.4%,-12.3%
O=NN1CCOCC1,–,–,–,–,–,–,14.8%,–,–,-15.7%,–,–,-1.6%,–,–,-36.5%,31.1%,11.1%

Compound,"growth inhibition [1, 7]","growth inhibition [1, 8]","growth inhibition [2, 7]","growth inhibition [2, 8]","growth inhibition [3, 7]","growth inhibition [3, 8]",growth inhibition ([3]; at 50.0 µM),"growth inhibition [4, 7]","growth inhibition [4, 8]",growth inhibition ([4]; at 50.0 µM),"growth inhibition [5, 7]","growth inhibition [5, 8]",growth inhibition ([5]; at 50.0 µM),"growth inhibition [6, 7]","growth inhibition [6, 8]",growth inhibition ([1]; at 50.0 µM),growth inhibition ([6]; at 50.0 µM),growth inhibition ([2]; at 50.0 µM)
COC1C=CC23c4cc5c(cc4COC2(O)CN(C)C3C1)OCO5 (stereo unspecified),–,–,–,–,–,–,-56.5%,–,–,-4.5%,–,–,-18.9%,–,–,-18.2%,-28.6%,-26.2%
C[C@@]1(CCCCCCCCCCc2ccccc2)C[C@@]2(C)OC(=O)C[C@H]2OO1,–,–,–,–,–,–,-20.2%,–,–,-39%,–,–,-80.7%,–,–,-15.1%,-25.6%,-6.05%
CCCCN(CCCC)CC(O)c1ccc(Cl)c(Cl)c1 (stereo unspecified),–,–,–,–,–,–,28.9%,–,–,41.3%,–,–,18%,–,–,-1.5%,–,-21.3%
C/C(=N\N=C(\[Se])N(C)C)c1ccccn1,–,–,–,–,–,–,89.7% (active),–,–,89.3% (active),–,–,–,–,–,86.9% (active),–,89.9% (active)
CN1c2ccccc2NP1(=S)c1ccccc1 (stereo unspecified),–,–,–,–,–,–,95.2% (active),–,–,40.5%,–,–,55.9%,–,–,69.5%,–,80% (active)
O=c1ccc(=O)[nH][nH]1,–,–,–,–,–,–,5.6% and 7.25% and -6.05%,–,–,3.85% and 27.6% and -7.1%,–,–,1.65% and 30% and 26.9%,–,–,6.25% and 36.3% and -4.05%,–,10.2% and 23.1% and -12.5%
COc1ccc2c(c1)C(=O)C(N)C2 (stereo unspecified),–,–,–,–,–,–,0.5%,–,–,-21.6%,–,–,7.4%,–,–,2%,20.1%,1.95%
N.N.N.N.N.N.[I-].[Os],–,–,–,–,–,–,5.4%,–,–,7.6%,–,–,1.25%,–,–,23.5%,-2%,1.45%
C[C@]12C=CC(=O)NC[C@@H]1CC[C@@H]1[C@@H]2CC[C@]2(C)[C@@H](OC(=O)COc3ccc(N(CCCl)CCCl)cc3)CC[C@@H]12,–,–,–,–,–,–,8.1%,–,–,1.2%,–,–,3.05%,–,–,18.1%,–,5.05%
C/C=C/c1cc2n(c1)C(=O)c1cc(OC3OC(C)C(NC)C(C)(O)C3O)c(C)c(O)c1NC2O (stereo unspecified),–,–,–,–,–,–,20.8%,–,–,2.75%,–,–,14.2%,–,–,20.9%,-47.4%,1.1%
CCCC(C)c1ccc(SOO)cc1.[Fe] (stereo unspecified),–,–,–,–,–,–,-13.7%,–,–,-17.5%,–,–,8.5%,–,–,19.9%,-6.6%,4.05%
CC(C)C(Br)C(N)=O (stereo unspecified),–,–,–,–,–,–,9.75%,–,–,-24.6%,–,–,-2.85%,–,–,-36.1%,-14.8%,-31.1%
CN(C)CCNC(=O)c1c([N+](=O)[O-])ccc(N(CCCl)CCCl)c1[N+](=O)[O-],–,–,–,–,–,–,-9.9%,–,–,-27.7%,–,–,13.2%,–,–,12.7%,-2.65%,-11.4%
CNC(P(=O)([O-])[O-])P(=O)([O-])[O-].N.N.[Pt+2],–,–,–,–,–,–,-47.2%,–,–,-17.1%,–,–,-8.65%,–,–,-0.2%,–,-16.3%
CCCO[As](=O)(OCCC)OCCC,–,–,–,–,–,–,5.8%,–,–,11.8%,–,–,24.1%,–,–,5.55%,-9.1%,6.95%
CC(C)CC1N=C(NN=C2CCCCC2)SP1(=O)NNc1ncccn1 (stereo unspecified),–,–,–,–,–,–,12.5%,–,–,2.35%,–,–,0.4%,–,–,1.25%,–,7.15%
N.O=S(=O)(O)O.[Al],–,–,–,–,–,–,4.85%,–,–,-3.8%,–,–,-5.1%,–,–,6.55%,-2.4%,7.45%
